The results in this text go back to the supplement of paper PMC6522484.

Assay [1] has as its system DLD1. In words: cell viability (CellTiter-Glo) relative to plate median (fraction of plate median); higher = more viable cells. The settings on record: 5 µM; treatment time 24 h; reporter: 7TFP. In short, it runs like this:
(§1)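 Signals from firefly luciferase or CellTiterGlo readouts were normalised well by well to the plate median using webcellHTS2, additively and with no log transformation. They came from colorectal cancer cell lines stably holding lentiviral TCF/Wnt firefly luciferase reporters (7TFP or TCF4/Wnt), treated with library compounds at a final 5 µM for 24 h. The mean of two independent replicates is given.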
On the technique in general: Cellular ATP, detected with luciferase, serves as a proxy for viable cell number.

Another assay concerns HCT116. The assay is described as above. The settings on record: 5 µM; treatment time 24 h; reporter: TCF4/Wnt. In short, it runs like this:
as §1

Assay [2] concerns SW480. The description is as above. The settings on record: 5 µM; treatment time 24 h; reporter: 7TFP. In short, it runs like this:
as §1

Assay [3] relates to DLD1. In words: TCF/Wnt firefly luciferase reporter signal relative to plate median (fraction of plate median); higher = higher Wnt reporter signal. The settings on record: 5 µM; treatment time 24 h; reporter: 7TFP. In short, it runs like this: as §1
A general note: A reporter such as luciferase makes a cellular process visible.

Assay [4] deals with SW480. Described as above. Conditions: 5 µM; treatment time 24 h; reporter: 7TFP. In short, it runs like this: as §1

± gives the standard deviation of the averaged measurements.

Regarding `NCC1(CC(=O)O)CCCCC1`, the figures for the cell viability with DLD1 [1], in the assay on HCT116 and in the assay with SW480 [2] were 1 ± 0.083, 1.08 ± 0.021 and 0.981 ± 0.013, respectively. Besides, the “TCF/Wnt firefly luciferase reporter signal” value in the assay with DLD1 [3] is 1.07 ± 0.057; in the assay on SW480 [4], 1.1 ± 0.064.

For `O=C(O)CF`, the results for the cell viability in the assay with DLD1 [1], in the assay on HCT116 and in the assay with SW480 [2] were 0.951 ± 0.049, 0.968 ± 0.059 and 1.035 ± 0.0071, respectively. The figures for the “TCF/Wnt firefly luciferase reporter signal” value with DLD1 [3] and in the assay on SW480 [4] were 1.05 ± 0.014 and 1.07 ± 0.042, respectively.
